Results from PubChem BioAssay.
Calls of active or inactive are those of the source. Unless noted, no rule for the calls is given here.

Tests used:
[1] = compound effects on lung adenocarcinoma cell viability – A549, calcein-AM fluorescence, 48 h, basal, profiling panel (AID 1162); conditions: higher = more signal; also: test concentration not given here
[2] = compound effects on differentiated 3T3-L1 adipocyte viability – cell-based, 3T3-L1 adipocytes, calcein-AM fluorescence, 48 h, basal, profiling panel (AID 1163); conditions: 3T3-L1 adipocytes viability, higher = more signal; also: test concentration not given here
[3] = compound effects on hepatocellular carcinoma cell viability – HepG2, calcein-AM fluorescence, 48 h, basal, profiling panel (AID 1164); conditions: higher = more signal; also: test concentration not given here
[4] = compound effects on multiple myeloma cell viability – MM1S, calcein-AM fluorescence, 48 h, basal, profiling panel (AID 1165); conditions: higher = more signal; also: test concentration not given here
[5] = calcein-AM signal in unstimulated myeloma cells – cell-based, calcein-AM fluorescence, 48 h, PK04 Diversity Set, profiling panel (AID 1166); conditions: RPMI8226 myeloma viability, higher = more signal;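 also: cells grown under basal conditions without added stimulus; test concentration not given here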
[6] = JC-1 mitochondrial signal, unstimulated HepG2 cells – cell-based, JC-1 fluorescence, 24 h, 100 nL compound, profiling panel (AID 1167); conditions: HepG2 mitochondrial potential, higher = more signal; also: test concentration not given here
[7] = JC-1 mitochondrial signal, unstimulated adipocytes – cell-based, JC-1 fluorescence, 3T3-L1 adipocytes, 24 h, 100 nL compound, profiling panel (AID 1168); conditions: JC-1 mitochondrial fluorescence, higher = more signal, called active from +8 up or from −8 down; also: test concentration not given here
[8] = JC-1 mitochondrial signal, unstimulated myeloma cells – cell-based, JC-1 fluorescence, RPMI8226, 24 h, 100 nL compound, profiling panel (AID 1169); conditions: JC-1 mitochondrial potential fluorescence, higher = more signal; also: test concentration not given here
[9] = JC-1 mitochondrial signal, unstimulated MM1S myeloma – cell-based, JC-1 fluorescence, 24 h, 100 nL compound, profiling panel (AID 1170); conditions: MM1S mitochondrial potential, higher = more signal; also: test concentration not given here
[10] = resazurin metabolic signal in A549 cells – cell-based, resazurin fluorescence, 24 h, PK04 Diversity Set, profiling panel (AID 1171); conditions: A549 viability, higher = more signal, called active from +8 up or from −8 down; also: test concentration not given here
[11] = resazurin metabolic signal in HepG2 cells – cell-based, resazurin fluorescence, 24 h, PK04 Diversity Set, profiling panel (AID 1172); conditions: HepG2 viability, higher = more signal; also: test concentration not given here
[12] = budding yeast growth changes without added modifier – OD600, strain BY4716, 24 h, basal condition, primary screen (AID 1173); conditions: S. cerevisiae BY4716 growth, OD600, 24 h; higher = more signal, called active from +8 up or from −8 down
[13] = viability profiling in MM1S myeloma cells – cell-based, resazurin fluorescence, basal, 24 h, PK04 Diversity Set, profiling panel (AID 1174); conditions: higher = more signal, called active from +8 up or from −8 down; also: test concentration not given here
[14] = molecular target: Dihydroorotate dehydrogenase (quinone), mitochondrial (Plasmodium falciparum (isolate 3D7)) (UniProt Q08210); assay: inhibition of P. falciparum DHODH – biochemical, C-terminal His tag, absorbance 600 nm, primary screen (AID 1175); conditions: PfDHODH enzyme, DCIP absorbance 600 nm; higher = more signal, called active from +8 up or from −8 down;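 also: recombinant parasite enzyme with a five histidine tag at its C terminus; test concentration not given here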
[15] = inhibition of PAO1 biofilm formation – strain PAO1, LB-PBS medium, absorbance 600 nm, primary screen (AID 1176); also: test concentration not given here; conditions: P. aeruginosa PAO1 growth/biofilm, A600, 12 h; higher = more signal
[16] = growth modulation of vineyard yeast isolate – strain RM11-1a, OD600, basal, 24 h, primary screen (AID 1177);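 also: cultures grown under basal conditions with no added stressor; test concentration not given here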; conditions: S. cerevisiae RM11-1a growth, OD600, 24 h; higher = more signal, called active from +8 up or from −8 down
[17] = growth of efflux-deficient E. coli DRC39 – strain DRC39, OD650, 24 h, E. coli filamentation inducers, primary screen (AID 1178);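 also: growth measured as culture turbidity by optical density at 650 nm; test concentration not given here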; conditions: E. coli DRC39 acrAB, higher = more signal, called active from +8 up or from −8 down
[18] = growth of efflux-deficient E. coli DRC39 – strain DRC39, OD650, 48 h, E. coli filamentation inducers, primary screen (AID 1179);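 also: screen aims at cell division blockers that make cells filament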; conditions: E. coli DRC39 delta-acrAB growth, higher = more signal, called active from +8 up or from −8 down
[19] = viability profiling in RPMI8226 myeloma cells – cell-based, resazurin fluorescence, basal, 24 h, PK04 Diversity Set, profiling panel (AID 1180); conditions: higher = more signal;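 also: RPMI8826 multiple myeloma cell line at 5000 cells per well; test concentration not given here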
[20] = molecular target: E3 ubiquitin-protein ligase XIAP (Homo sapiens) (UniProt P98170); assay: small molecules binding XIAP protein – biophysical, small-molecule microarray, fluorescence 635 nm, primary screen (AID 1181); conditions: higher = more signal;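 also: score merges 667 nm emission and signal to noise over triplicate slides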
Chain of E3 ubiquitin-protein ligase XIAP (Homo sapiens) (P98170 whole entry, looked up): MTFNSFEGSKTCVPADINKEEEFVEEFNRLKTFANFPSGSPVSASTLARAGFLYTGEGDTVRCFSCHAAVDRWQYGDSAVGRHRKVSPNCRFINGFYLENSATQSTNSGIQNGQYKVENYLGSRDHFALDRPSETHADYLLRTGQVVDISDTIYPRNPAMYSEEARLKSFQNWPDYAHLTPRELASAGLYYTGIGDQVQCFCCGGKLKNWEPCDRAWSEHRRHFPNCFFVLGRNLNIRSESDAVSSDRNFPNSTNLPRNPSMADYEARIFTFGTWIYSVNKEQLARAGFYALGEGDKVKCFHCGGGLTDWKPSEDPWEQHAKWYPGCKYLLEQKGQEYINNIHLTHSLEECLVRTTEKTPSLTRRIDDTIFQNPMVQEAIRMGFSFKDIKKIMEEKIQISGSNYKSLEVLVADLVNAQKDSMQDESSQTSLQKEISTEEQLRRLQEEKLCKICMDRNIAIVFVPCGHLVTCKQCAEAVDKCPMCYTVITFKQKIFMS

Chain of Dihydroorotate dehydrogenase (quinone), mitochondrial (Plasmodium falciparum (isolate 3D7)) (Q08210 whole entry, looked up): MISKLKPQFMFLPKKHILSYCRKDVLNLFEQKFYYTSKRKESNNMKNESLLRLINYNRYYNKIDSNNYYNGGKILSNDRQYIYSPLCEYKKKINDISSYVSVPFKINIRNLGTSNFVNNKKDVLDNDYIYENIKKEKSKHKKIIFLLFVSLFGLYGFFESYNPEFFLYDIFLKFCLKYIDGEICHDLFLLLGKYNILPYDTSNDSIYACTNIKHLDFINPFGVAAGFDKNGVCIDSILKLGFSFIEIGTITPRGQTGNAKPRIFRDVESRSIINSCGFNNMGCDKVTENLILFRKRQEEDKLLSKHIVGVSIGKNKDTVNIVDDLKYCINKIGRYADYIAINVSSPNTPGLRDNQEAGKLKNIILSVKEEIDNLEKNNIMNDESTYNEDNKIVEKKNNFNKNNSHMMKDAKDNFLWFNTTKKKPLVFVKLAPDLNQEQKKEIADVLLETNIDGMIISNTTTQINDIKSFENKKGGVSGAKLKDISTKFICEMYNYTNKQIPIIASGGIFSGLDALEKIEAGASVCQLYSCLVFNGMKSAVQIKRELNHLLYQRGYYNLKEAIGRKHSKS

SMILES | z-score [1] | z-score [2] | z-score [3] | z-score [4] | z-score [5] | z-score [6] | z-score [7] | z-score [8] | z-score [9] | z-score [10] | z-score [11] | z-score [12] | z-score [13] | composite z-score [14] | z-score [15] | z-score [16] | z-score [17] | z-score [18] | z-score [19] | composite z-score [20]
CCN1C(=O)C2CC(=O)C3C(CN(S(=O)(=O)c4ccc(C)cc4)C3c3ccc(C)cc3)C2C1=O (stereo not given) | 0.159 | -0.902 | 0.118 | 1.03 | 0.0667 | -0.167 | -0.00388 (inactive) | -0.129 | -1.25 | -0.064 (inactive) | -0.733 | 0.728 (inactive) | -0.631 (inactive) | 0.551 (inactive) | -0.144 (inactive) | 0.5 (inactive) | -0.772 (inactive) | 0.346 (inactive) | -0.627 | -0.148
CN(C)CCCC[C@@H]1NC(=O)[C@H]2C[C@@H](C(=O)NCCCCCCNC(=O)CS)[C@@H](c3cccc(OCCO)c3)N2C1=O | -0.234 | -0.288 | -0.384 | -0.315 | -0.357 | -1.27 | -0.0363 (inactive) | 0.503 | -0.177 | 0.0246 (inactive) | -0.27 | -0.587 (inactive) | -0.956 (inactive) | -0.237 (inactive) | 0.463 (inactive) | -0.511 (inactive) | 0.329 (inactive) | 0.0044 (inactive) | -0.713 | -0.177
CC(C)C[C@@H]1NC(=O)[C@@H]2C[C@H](C(=O)NCCCCCNC(=O)CS)[C@H](c3ccc(O)cc3)N2C1=O | 0.161 | 2.21 | -0.787 | -0.263 | -0.782 | -0.63 | -0.195 (inactive) | 0.393 | -1.1 | 0.16 (inactive) | 0.432 | -1.44 (inactive) | 0.974 (inactive) | -0.24 (inactive) | 2.91 (inactive) | -1.38 (inactive) | -0.692 (inactive) | -0.539 (inactive) | 0.718 | 0.302
COC(=O)C(CC#Cc1ccc2c(c1)[C@]1(C(=O)N2)[C@H](C(N)=O)[C@H]2C(=O)O[C@H](c3ccccc3)[C@H](c3ccccc3)N2[C@@H]1c1ccccc1OCCO)C(=O)OC | -0.782 | -0.436 | -4.23 | -3.4 | -4.62 | -0.82 | 4.3 (inactive) | -1.18 | -2.2 | -2.83 (inactive) | -2.07 | 0.289 (inactive) | -9.27 (active) | 1.53 (inactive) | 2.35 (inactive) | 2.62 (inactive) | 0.0025 (inactive) | 0.957 (inactive) | -7.44 | 0.0289
C=C(C(=O)CC[C@@H](OC(=O)c1ccccc1-c1ccccc1C(=O)O)c1cccc(OCCO)c1)C(C)C | 0.811 | 0.647 | -0.474 | -0.305 | -0.637 | -1.12 | 1.01 (inactive) | -0.143 | 0.0602 | 1.33 (inactive) | 0.821 | -1.96 (inactive) | 1 (inactive) | -1.26 (inactive) | 0.661 (inactive) | -0.364 (inactive) | 0.546 (inactive) | 0.332 (inactive) | 1.82 | 0.112
C=C(COC)/C(=C/C[C@@H](OC(=O)c1ccncc1)c1ccccc1OCCO)c1cnc2ccccc2c1 | 0.746 | 0.317 | -0.316 | -3.18 | -0.986 | 2.78 | -1.16 (inactive) | -0.527 | 1.61 | 0.268 (inactive) | -0.567 | -0.0618 (inactive) | 0.028 (inactive) | -3.66 (inactive) | -0.66 (inactive) | 0.0519 (inactive) | 0.825 (inactive) | 0.359 (inactive) | 0.0353 | 0.166
C=CCOC(=O)[C@H]1[C@@H]2C(=O)O[C@@H](c3ccccc3)[C@@H](c3ccccc3)N2[C@@H](c2ccc(OCCOC(=O)[C@H]3C[C@H]4C(=O)NCC(=O)N4[C@H]3c3cccc(OCCO)c3)cc2)[C@]12C(=O)Nc1ccc(I)cc12 | 0.0164 | 0.656 | 0.902 | -0.223 | 0.491 | -0.777 | -0.00167 (inactive) | -0.554 | -1.28 | 0.592 (inactive) | -0.199 | 1.18 (inactive) | 0.265 (inactive) | 0.603 (inactive) | 1.88 (inactive) | 1.5 (inactive) | -0.274 (inactive) | 0.765 (inactive) | 0.973 | 0.0431
C=CCC(OC(C)=O)[C@@H]1[C@@H](N(Cc2ccc(-c3ccccc3)cc2)C(=O)Cc2ccc(OC)cc2)c2cc(OCCCO)ccc2N1C(=O)Cc1ccc(OC)cc1 (stereo not given in full) | 0.0816 | 0.9 | -0.103 | 0.11 | -0.203 | 2.58 | -0.454 (inactive) | -0.0751 | 0.504 | 0.117 (inactive) | -0.626 | 0.118 (inactive) | -0.622 (inactive) | -0.0632 (inactive) | 0.186 (inactive) | -0.565 (inactive) | -0.105 (inactive) | -0.403 (inactive) | -0.357 | -0.185
CC(C)C(=C=CC[C@H](O)c1cccc(OCCO)c1)C[C@H](O)c1ccccn1 | 1.65 | -0.0875 | 0.731 | 0.301 | 0.942 | 0.807 | 0.259 (inactive) | 0.509 | -0.803 | 1.26 (inactive) | 1.91 | 0.589 (inactive) | 0.106 (inactive) | -0.332 (inactive) | 0.625 (inactive) | -0.69 (inactive) | 1.61 (inactive) | 1.5 (inactive) | 0.681 | 0.0436
